# Compound activity (PubChem BioAssay)
# aSyn 5UTR act – Activators via SNCA 5'UTR binding, MLPCN. alpha-synuclein 5'UTR reporter, activators screen. activity score, % (tested at 7.5 µM), hits read low. 7.1% of 300,000 active; in the data active = activity score below about -60%
# Active calls of the source: *. Not all results are given here.
SMILES,aSyn 5UTR act
COc1ccc(NC(=O)c2coc3ccccc23)cc1OC,-122*
O=C(NCCC1CCCCN1S(=O)(=O)c1cccs1)C(=O)Nc1ccc(F)cc1 (stereo not drawn),-87*
CCCSc1nnc(NC(=O)Nc2ccccc2)s1,-92*
CCOc1ccc2nc(N3CCC(C(=O)N4CCN(c5ncccn5)CC4)CC3)sc2c1,-75*
Cn1cc(/C=C(\NC(=O)c2ccccc2Cl)C(=O)NCCN2CCOCC2)c2ccccc21,-72*
CN(C)S(=O)(=O)c1ccc2nc(NC(=O)c3cccs3)sc2c1,-108*
CCC1CCCCN1CCCNC(=O)CC1Oc2ccccc2NC1=O (stereo not drawn),-75*
C/C(=N\NC(=O)c1c(Br)cnn1C)c1ccc(NC(=O)c2ccc(F)cc2)cc1,-108*
Cc1ccc(C(=O)/C=C2/NC(=O)CS2)cc1,-103*
CCOc1ccc2nc(S(N)(=O)=O)sc2c1,-176*
O=C(CSc1cccs1)NCCc1ccccc1,-64*
Cc1sc(NC(=O)C2=COCCO2)c(C(N)=O)c1C,-62*
CN(C(=O)c1ccco1)c1nnc(C23CC4CC(CC(C4)C2)C3)s1,-144*
COCCNC(=O)c1ccc(-c2csc(C)n2)cc1,-64*
CN(C)S(=O)(=O)c1cccc(NC(=O)c2ccc3c(c2)OCCO3)c1,-119*
CCN1C(=O)/C(=C\C=C2/C=CC=CN2CC)SC1=S,-125*
Cc1ccc2nc(-c3ccc(SCC(=O)Nc4nnc(C)s4)nc3)[nH]c2c1,-94*
CC(C)(C)c1ccc(C(=O)Nc2ccc(C=C(C#N)C#N)cc2)cc1,-175*
Nc1c(Cl)cc(C2=NCCn3c2c2ccc([N+](=O)[O-])cc2[n+]3[O-])cc1Cl,61
Clc1cc2nc3ccccn3c2cc1Cl,-115*
Nc1ccc(OC(=O)Nc2ccc(O)cc2)cc1,91
O=C(NCc1cccs1)c1cc(-c2ccc(O)cc2)on1,-157*
COc1ccc(NC(=O)Nc2ccc3oc(C)nc3c2)cc1,-164*
COc1cccc2cc(C(=O)NCc3ccco3)c(=Nc3ccc(C(=O)O)cc3)oc12,-90*
Brc1ccc(/C=N/Nc2nc3ccccc3o2)cc1,-191*
SMILES,aSyn 5UTR act
Oc1ccccc1/C=N/NC1=NCCCCC1,-161*
O=C(c1ccc(-c2ccc(Cl)cc2Cl)o1)N1CCOCC1,-104*
COc1ccc2cc(C3OCCO3)c(Cl)nc2c1,-108*
Cc1ccc(C(=O)c2cc([N+](=O)[O-])ccc2N2CCCCC2)cc1,81
COc1ccc(CN2CCN(Cc3cccn3-c3ncccn3)CC2CCO)c(C)c1C (stereo not drawn),60
CCOc1nc(C)ccc1-c1noc(-c2cccnc2)n1,-85*
COc1ccccc1-c1nn2c(=O)cc(C)nc2s1,-72*
C=CCNC(=O)c1ccc(OC2CCN(S(=O)(=O)N(C)C)CC2)cc1,-162*
COCCNC(=O)COc1ccc(Br)cc1Cl,-68*
CSc1ccc(C2NC(=O)c3ccccc3N2)cc1 (stereo not drawn),-126*
N/C(=N\OC(=O)c1cccc(Cl)c1)c1cccnc1,-114*
S=C(NCCc1ccccc1)NCCc1ccccc1,-215*
O=C(/C=C/Nc1ccc(F)cc1)c1ccc(Br)cc1,-181*
O=C(Nc1ccc2c(c1)OCCO2)c1cc2sccc2n1Cc1ccccc1,-102*
CCN1/C(=C/C=C/c2oc3ccc4ccccc4c3[n+]2CC)Oc2ccc3ccccc3c21,92
Fc1ccc(-c2nnc(Cc3ccc(Cl)cc3)o2)cc1,-86*
O=C(COc1ccc(Br)cc1Cl)NC(=O)Nc1ccc2c(c1)OCCO2,-72*
Cc1ccc(/C(N)=N/OC(=O)c2ccc3ccccc3c2)cc1,-124*
Fc1ccc(-n2ncc3c(SCc4cccnc4)ncnc32)cc1,-138*
Cc1ccc(-c2ccc(/C=N/O)o2)cc1[N+](=O)[O-],-66*
Nc1c(-c2cccs2)cnn1-c1nc(-c2ccc(F)cc2)cs1,-124*
O=C(Nc1cccc(Cn2cccn2)c1)c1cc2c(s1)CCCC2,-139*
COc1ccccc1C(=O)Nc1nc2cc3c(cc2s1)OCO3,-122*
O=C(Nc1ccc2nc(-c3ccc(Br)o3)[nH]c2c1)c1cccs1,-112*
O=C(Nc1ccccc1C(F)(F)F)c1cc(-c2cccc(O)c2)on1,-142*
SMILES,aSyn 5UTR act
O=c1c2ccccc2oc2cc(C#CC3(O)CCCCC3)ccc12,77
O=C(NC(=S)Nc1ccc(N2CCOCC2)cc1)c1cccs1,-126*
Cc1ccc(N/C=C/C(=O)c2ccco2)c(O)c1,-158*
N/C(Cc1nc(-c2ccc(Br)cc2)cs1)=N\O,-96*
Cc1ccccc1C(=O)N/N=C/c1cccc2ccccc12,-72*
O=C(NCc1ccc(F)cc1)c1c2c(nc3ccccc13)CCC2,-71*
CCc1ccc(NC(=O)c2ccccc2SC)cc1,-177*
Clc1cccc(/C(Cc2nc3ccccc3[nH]2)=N\Nc2ccccc2)c1,-64*
O=S(=O)(c1ccc(NC(=S)Nc2ccc3c(c2)OCO3)cc1)N1CCOCC1,-227*
Cc1ccc(N/N=C/c2ccc(N3CCOCC3)cc2)cc1C,-96*
COc1ccc(/C=C/C(=O)c2ccc(NC(=O)c3cccs3)cc2)cc1OC,-94*
Cc1ccc(N(C)C(=O)c2ccc3c(Cl)c4c(nc3c2)CCC4)cc1C,-136*
Cc1ccc(-c2csc(NC(=O)COC(=O)c3cccc(S(=O)(=O)N4CCOCC4)c3)n2)cc1,-93*
O=C(Nc1nnc(S(=O)(=O)N2CCCCCC2)s1)c1ccccc1,-65*
O=C(OCC(=O)c1c[nH]c2ccccc12)c1ccco1,-102*
CCCN1C(=O)S/C(=C\c2ccc(N3CCOCC3)o2)C1=O,-94*
O=[N+]([O-])c1cccc(/C=N/Nc2ccccn2)c1,-230*
O=C(Nc1ccc2c(c1)OCCO2)c1ccccn1,88
Clc1ccc(C2=Nc3cc(Cl)ccc3OC2)cc1,-206*
C/C(=N\NC(=O)C1CC1)c1ccc(NC(=O)c2ccc(Br)o2)cc1,-110*
O=C1OC(/C(=C\Nc2cc(Cl)ccc2O)[N+](=O)[O-])c2ccccc21 (stereo not drawn),-102*
O=C(CCS(=O)(=O)c1cccs1)NC1CCCCCC1,-139*
CCNC(=S)Nc1cc(-c2ccc(Cl)cc2)[nH]n1,-87*
Cc1cc(C)n2nc(-c3ccc(F)cc3)nc2n1,-109*
O=[N+]([O-])c1ccc(Cc2nnc(-c3ccc(F)cc3)o2)cc1,-86*
SMILES,aSyn 5UTR act
CC(=O)c1sc(NC(=O)c2cc(=O)c3ccccc3o2)nc1C,-81*
N#CC1=C(N)N2C(=C(C#N)C1c1cccc(Br)c1)Nc1ccccc12 (stereo not drawn),60
Cc1ccnc(NC(=O)c2ccc(Br)s2)c1,-115*
CC(=O)c1ccc(Nc2ccc([N+](=O)[O-])c3nonc23)cc1,-104*
CC(C)c1c(C(=O)N/N=C/c2ccc(OCc3ccc(F)cc3)cc2)nnn1-c1nonc1N,-72*
CCCn1nnc(NC(=O)c2ccc3c(c2)OCO3)n1,-90*
Cc1nc(NC(=O)/C=C/c2ccccc2)sc1C(=O)NCCO,-67*
CCn1c(SCc2nc3ccccc3[nH]2)nnc1-c1cnccn1,-90*
O=C(NCc1ccccn1)c1ccc(Cn2c(=S)[nH]c3ccc(Br)cc3c2=O)cc1,40
CCCC(NCC(O)COc1ccc(-c2ccccc2)cc1)c1ccccc1 (stereo not drawn),83
CCN(CC)C(=O)c1ccc(-c2cccs2)s1,-73*
